From PubChem BioAssay AID504332 (National Center for Advancing Translational Sciences (NCATS), 2011)
Among all 350,000 compounds or so, about 31,000 (8.9%) were called active. Not shown: some 15% with an inconclusive outcome. This excerpt belongs to a sample that is enriched for actives. Unmarked numbers belong to inactive results. Calls follow the shape of the dose curve; as a rule, active = well fitted inhibition curve with a large enough effect; inconclusive = small, poorly fitted or top-dose-only effect; inactive = no such curve, though single readings can be large or run the other way.

Each compound was assayed against Histone-lysine N-methyltransferase EHMT2 (Homo sapiens) (UniProt Q96KQ7) (assay: qHTS Assay for Inhibitors of Histone Lysine Methyltransferase G9a). Conditions: G9a H3K9 monomethylation, AlphaScreen, 2 h; series mostly up to 59 µM; activity, negative = inhibition: at the top concentration.
Sequence of Histone-lysine N-methyltransferase EHMT2 (Homo sapiens) (Q96KQ7 913-1193 limits assumed): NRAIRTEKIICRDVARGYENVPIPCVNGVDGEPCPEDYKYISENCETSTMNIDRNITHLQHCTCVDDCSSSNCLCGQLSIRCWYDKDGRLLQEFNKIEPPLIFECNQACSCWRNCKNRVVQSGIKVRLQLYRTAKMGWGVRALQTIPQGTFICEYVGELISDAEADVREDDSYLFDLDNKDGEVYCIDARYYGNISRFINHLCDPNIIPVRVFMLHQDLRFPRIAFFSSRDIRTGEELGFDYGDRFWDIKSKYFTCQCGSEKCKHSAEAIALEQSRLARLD
From the text: Methylated lysines, on the N-terminal tails of histone proteins serve as epigenetic markers to recruit factors that can then modify local chromatin structure to lead to functional consequences. G9a and other members of the SUV39 family of the SET domain-containing superfamily of histone lysine methyltransferases (HMT) have been identified to specifically methylate Lys9 of histone H3 (H3K9). G9a catalyzes the mono- and di-methylation of H3K9 in mammalian euchromatic regions, where the resulting H3K9me2 is indicative of transcriptional repression. […] The inhibition of G9a will result in transcriptional activation and work synergistically with DNA methyltransferase and histone deacetylase inhibitors, to kill cancer cells. This qHTS assay for identification of G9a inhibitors is a chemiluminescence based AlphaScreen (PerkinElmer). Methylation of biotinylated-histone peptide is measured through specific antibody-based detection, in conjunction with streptavidin-coated donor and anti-IgG antibody-coated acceptor beads. The method is particularly well suited for detection of inhibitors acting by the desired histone peptide competitive mechanism and is applicable to testing other HMTs. Although AlphaScreen has significant advantages with its utility in a variety of epigenetic target assays, the primary screening data provided in this deposition should be used with caution due to the prevalence of screening artifacts. An AlphaScreen counterscreen is highly recommended to be run against any putative actives to eliminate non specific artifacts. Alternatively, one can use other AlphaScreen assays in PubChem to filter out promiscuous hits. Quinn et al. A chemiluminescence-based method for identification of histone lysine methyltransferase inhibitors. Mol Biosyst 6(5): 782-8. 2010. PMID: 20567762 [2] Baell,Holloway. New substructure filters for removal of pan assay interference compounds (PAINS) from screening libraries and for their exclusion in bioassays. J Med Chem. 53(7):2719-40. 2010. PMID: 20131845 NIH Molecular Libraries Probe Production Network [MLPCN] NIH Chemical Genomics Center [NCGC] Structural Genomics Consortium (SGC) NIH Grant: 5U54 MH084681-02
To each well of a 1,536w plate, 2ul of HMT enzyme (final 20nM) were added, using a nanoliter dispenser. The G9a- and GLP-inhibitor BIX-01294 (CID: 25150857) are used as an intraplate control, with a 16-point titration in duplicate. A Kalypsys pin-tool transferred 23nl of library compound solution in DMSO to each well. Following a 15 min incubation of enzyme with compounds at room temperature, 1ul mixture of b-H3K9 peptide substrate (final 500nM) and SAM cofactor (final 20uM) were added. Reactions were allowed to proceed at room temperature for 2 hours. Methylated b-H3K9 peptide product was detected with 0.5 ug/mL rabbit polyclonal anti-monomethyl histone H3K9 antibody (Abcam Inc., Cambridge, MA) and 20 ug/mL each streptavidin-coated donor and anti-rabbit IgG acceptor AlphaScreen beads. Antibody and beads were added in a 1ul dispense, for a final volume of 4ul, and plates were incubated, protected from the light, for 10 min at room temperature. Microplates were then read on an EnVision multilabel plate reader using the 1,536 plate HTS AlphaScreen aperture (excitation time 80 ms, measurement time 240 ms).
% is scaled to controls: 0 for no effect and ±100 for the full control effect; potency is read from the fitted curve at half-maximal effect.
Also: nearly all actives have a fitted effect of over 75% in size.

Going from `CC(=O)c1ccc(N2CCN(CC(=O)Nc3ccccc3N3CCOCC3)CC2)cc1` to `CCOc1cc(C(=O)OCC(=O)Nc2cccc(C)c2)ccc1OCC(=O)N1CCOCC1`, the “activity, negative = inhibition” value rises from -4.9% to 24%.

Compared with `Cc1ccccc1NC(=O)c1cc2c([nH]c1=O)CC(C)(C)CC2=O`, `Cc1cccc(NC(=O)CSc2ncc(-c3ccccc3)[nH]2)c1C` is lower in “activity, negative = inhibition” value: 10.3% for the first, -30.7% for the second.

First: CCc1ccccc1NC(=O)Cn1c(=O)n(-c2cccc(C)c2)c(=O)c2c1c1cc(OC)ccc1n2C
Second: Cc1ccc2nc(COc3cccc(NC(=O)c4cccc(Cl)c4)c3)cc(=O)n2c1
The “activity, negative = inhibition” value of the first is lower: 0.155% for the first, 15.9% for the second.

Compared with `CC(C)c1cc(C(=O)O)on1`, `CCc1nc2onc(C)c2c(=O)n1CC(=O)O` is higher in “activity, negative = inhibition” value: 7.05% for the first, 17.4% for the second.

Compared with `O=C(CCCN1C(=O)/C(=C/c2ccco2)SC1=S)Nc1ccccc1`, `N#Cc1c(N)n(CCOC(=O)c2ccc(Cl)cc2)c2nc3ccccc3nc12` is higher in “activity, negative = inhibition” value: -21.4% for the first, -6.78% for the second.

Compared with `CC(CN1CCOCC1)c1ccccc1` (stereo not drawn), `COc1ccc(OC)c(NC(=O)CSc2nc3ccccc3nc2N2CCCCC2)c1` is higher in “activity, negative = inhibition” value: -32% for the first, 29.4% for the second.

First: Cc1ccc(-c2nn3c(=O)cc(CN4CCN(S(=O)(=O)c5ccc(Cl)cc5)CC4)nc3s2)cc1
Second: Cc1ccc2c(c1)C1CN(C)CCC1N2S(=O)(=O)c1cccc(F)c1 (stereo not drawn)
The “activity, negative = inhibition” value of the first is lower: 7.37% for the first, 10.1% for the second.

Compared with `CCc1nnc(SCC(=O)Nc2cc(OC)ccc2OC)nc1CC`, `COc1cc(Nc2nc(-c3ccc(OC)c(OC)c3)nc3ccccc23)cc(OC)c1` is lower in “activity, negative = inhibition” value: 5.36% for the first, -2.06% for the second.

First: COc1ccc(Cl)cc1N(C)C(=O)c1cc2c(=O)oc3ccc(C)cc3c2s1
Second: COC(=O)c1ccc(COC(=O)CNC(=O)c2cccc(OC)c2)o1
The “activity, negative = inhibition” value of the first is lower: 4.3% for the first, 9.25% for the second.

Going from `O=C(Nc1cc(Cl)ccc1N1CCOCC1)c1ccc(N2CCCC2=O)cc1` to `CCOc1cc(C(=S)N2CCOCC2)ccc1OS(=O)(=O)c1ccc(Br)cc1`, the “activity, negative = inhibition” value rises from -16.7% [at 102 µM] to 24% [at 102 µM].

Going from `CC(C)c1cc(C(=O)N/N=C/C(Br)=C/c2ccccc2)n[nH]1` to `CCN(c1ccccc1)S(=O)(=O)c1cc(C(=O)NCc2ccccn2)ccc1C`, the “activity, negative = inhibition” value rises from -9.73% [at 102 µM] to 26.1% [at 102 µM].

First: O=C(CNC(=O)c1ccccc1Br)NCCSc1ccc(Br)cc1
Second: COc1ccc(CCNC(=O)CCCCCNC(=O)N2CCn3c2nc2ccccc23)cc1OC
The “activity, negative = inhibition” value of the first is lower: -0.242% [at 102 µM] for the first, 50.3% [at 102 µM] for the second.

Compared with `CN=C1S/C(=C\c2c(OC)cc(OC)cc2OC)C(=O)N1C`, `COc1ccc(CNC(=O)CN(c2ccc(OC)c(Cl)c2)S(=O)(=O)c2ccc(C)cc2)cc1` is higher in “activity, negative = inhibition” value: -4.41% [at 102 µM] for the first, 33.2% [at 102 µM] for the second.

Compared with `CC(CN1CCC(n2nccc2NC(=O)C2CCCC2)CC1)c1ccccc1` (stereo not drawn), `CCOc1ccc(N2CC(C(=O)NCc3ccccn3)CC2=O)cc1` (stereo not drawn) is lower in “activity, negative = inhibition” value: 39.2% [at 102 µM] for the first, -6.32% [at 102 µM] for the second.

Compared with `COc1ccc(C(=O)NC2CCN(C(=O)Nc3ccc(F)cc3)CC2)cc1`, `CC(C)(C)c1ccc(C(=O)NCCn2c(N)c(C#N)c3nc4ccccc4nc32)cc1` is higher in “activity, negative = inhibition” value: 10.1% [at 102 µM] for the first, 23.9% [at 102 µM] for the second.

In the case of `COc1ccccc1Oc1nc(-c2cccnc2)nc2ccccc12`, the “activity, negative = inhibition” value is reported as 7.82% [at 102 µM].

`CC(C)c1cc(C(=O)O)n[nH]1` was tested, and the Potency was 44.7 µM (active).
With `CN1C(=O)/C(=C/c2ccco2)SC1=Nc1cccc(C(=O)O)c1` the Potency was 28.2 µM (active).
With `CC(CN1CCCCC1)c1ccccc1` (stereo not drawn) the Potency was 11.2 µM (active).
In the case of `CCOc1cc(C(=S)N2CCOCC2)ccc1O`, the Potency is reported as 4.47 µM (active).
With `Cc1ccc2c(c1)C1CN(C)CCC1N2S(=O)(=O)c1ccc(Oc2ccc([N+](=O)[O-])cc2)cc1` (stereo not drawn) the Potency was 35.5 µM (active).
`CCc1cc2cc(OC)ccc2nc1SCC(=O)Nc1cc(OC)c(OC)cc1C(=O)O` was tested, and the Potency was 50.1 µM (active).
For `CN(C)CCCn1c(N)c(C#N)c2nc(C#N)c(C#N)nc21`, the Potency was 25.1 µM (active).
With `CCOc1ccc(N2CC(C(=O)NCCN3C(=O)S/C(=C\c4cccnc4)C3=O)CC2=O)cc1` (stereo not drawn) the Potency was 39.8 µM (active).
With `COc1ccc(Nc2nc(-c3cccnc3)nc3ccccc23)cn1` the Potency was 35.5 µM (active).

Compared with `COc1ccc(NC(=O)Cn2cc(C(=O)c3ccncc3)c(=O)c3cc(C)ccc32)cc1Cl`, `CCC(=O)c1cc(F)ccc1OCC(=O)Nc1ccc2c(c1)OCCO2` is lower in activity, negative = inhibition: 3.8% [at 12.7 µM] for the first, -5.64% [at 12.7 µM] for the second.

First: O=S(=O)(c1ccc(SCc2ccc(Br)cc2)nc1)N1CCOCC1
Second: Cc1ccc(CN2CC(C(=O)NNC(=O)Cn3ccc(C(F)(F)F)n3)CC2=O)cc1 (stereo not drawn)
The activity, negative = inhibition of the first is lower: -2.71% [at 12.7 µM] for the first, -2.67% [at 12.7 µM] for the second.

Compared with `O=C(OCC1OC(Oc2ccc(O)cc2)C(O)C(O)C1O)c1ccccc1` (stereo not drawn), `COc1ccccc1N1CC(C(=O)NCCN2C(=O)S/C(=C\c3cccnc3)C2=O)CC1=O` (stereo not drawn) is higher in activity, negative = inhibition: 2.48% [at 12.7 µM] for the first, 2.97% [at 12.7 µM] for the second.

Compound `COc1ccc(S(=O)(=O)N2CCOC23CCN(S(=O)(=O)c2ccc([N+](=O)[O-])cc2)CC3)cc1` has an activity, negative = inhibition of -2.42% [at 0.501 µM].

Compound `O=C(CNC(=O)c1ccc2ccccc2c1)Nc1ncccc1O` has an activity, negative = inhibition of 20.5% [at 2.33 µM].
